The values below come from PubChem BioAssay (Tox21).

Assay [1] can be described thus: qHTS assay to identify aromatase inhibitors - cell viability counter screen (AID 743084).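 Further: cells stimulated with testosterone during compound exposure; nearly all actives have a fitted effect of over 55% in size.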 For orientation: Quantitative high-throughput screening tests each substance at several concentrations.
Assay [2] concerns the target Aryl hydrocarbon receptor (Homo sapiens) (UniProt P35869). Briefly: qHTS assay to identify small molecule that activate the aryl hydrocarbon receptor (AhR) signaling pathway (AID 743085). Further: nearly all actives have a fitted effect of over 15% in size. Further: potency means the concentration at half of the fitted maximal effect.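 On activation: HG2L7.5c1 human HepG2 liver cells with stably integrated DRE-driven firefly reporter; series mostly up to about 70 µM.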 In outline: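 Stably transfected human liver carcinoma cells (HG2L7.5c1; 20 DRE-firefly luciferase) were incubated 5 h, dosed, and kept 24 h at 37C. Agonism was scored from increased luciferase luminescence.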

The nature of assay [3]: qHTS assay to identify small molecule that activate the aryl hydrocarbon receptor (AhR) signaling pathway - cell viability counter screen (AID 743086). Further: series mostly up to about 70 µM; nearly all actives have a fitted effect of over 45% in size. In outline: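 Cytotoxicity counter screen: CellTiter-Fluor signal (30 min, 37 C) in 4000 HepG2 cells/well carrying the DRE-luciferase reporter, following 24 h compound exposure at 37 C.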
Assay [4] has as its target Peroxisome proliferator-activated receptor gamma (Homo sapiens) (UniProt P37231). In words: qHTS assay to identify small molecule agonists of the peroxisome proliferator-activated receptor gamma (PPARg) signaling pathway (AID 743094; active means well fitted activation curve with a large enough effect in the signal ratio in the repeat runs, not every such curve was filed as active; the % refers to the signal ratio). In a few lines:
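Beta-lactamase FRET fluorescence was the read-out after a 1 h room-temperature substrate step, following 17 h compound treatment at 37C of HEK293H cells expressing a UAS-driven bla reporter responsive to PPARg.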

Assay [5] shares this target. In words: qHTS assay to identify small molecule antagonists of the peroxisome proliferator-activated receptor gamma (PPARg) signaling pathway (AID 743191; calls by dose curve; further: series mostly up to about 63 µM; nearly all actives have a fitted effect of over 30% in size). In a few lines: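 Beta-lactamase reporter under UAS control in HEK293H PPARg-bla cells; compound treatment 17 h at 37C. Read-out: fluorescence intensity after 1 h room-temperature incubation with LiveBLAzer B/G FRET substrate.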

The nature of assay [6]: qHTS assay to identify small molecule antagonists of the peroxisome proliferator-activated receptor gamma (PPARg) signaling pathway - cell viability counter screen (AID 743194). Further: nearly all actives have a fitted effect of over 55% in size. As to conditions: Potency: co-treated with 50 nM rosiglitazone. In a few lines: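 Viability was measured as CellTiter-Glo luminescence in GeneBLAzer PPARg UAS-bla HEK293H cells. These cells had been exposed 17 h at 37 C to compounds together with rosiglitazone at 50 nM final, with the beta-lactamase readout taken in the same wells.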

Assay [7] can be described thus: qHTS assay for small molecule agonists of the antioxidant response element (ARE) signaling pathway (AID 743202; active means well fitted activation curve with a large enough effect in the signal ratio in the repeat runs, not every such curve was filed as active; the % refers to the signal ratio). In outline:
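An ARE-responsive beta-lactamase gene stably integrated in HepG2 cells serves as reporter. After 5 h plating and 16 h compound incubation at 37 C, fluorescence of the B/G FRET substrate was measured.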

Assay [8] can be described thus: qHTS assay for small molecule agonists of the antioxidant response element (ARE) signaling pathway - cell viability counter screen (AID 743203; calls by dose curve; further: nearly all actives have a fitted effect of over 55% in size). In outline:
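HepG2 cells carrying ARE-driven beta-lactamase; 2,000 cells/well; 5 hrs plating; compound pinned from DMSO; 16 hrs 37C/5% CO2; CellTiter-Glo added; 30 min RT; luminescence.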

Assay [9] can be described thus: qHTS assay for small molecule activators of the heat shock response signaling pathway - cell viability counter screen (AID 743209). Further: nearly all actives have a fitted effect of over 50% in size. In a few lines:
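Luminescence from CellTiter-Glo, added after the beta-lactamase FRET read, gave the viability signal. Cells were HSE-bla HeLa treated with DMSO-dissolved compounds for 5 h at 37 C following overnight plating.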

A short description of assay [10]: qHTS assay for small molecule activators of the heat shock response signaling pathway (AID 743210; active means well fitted activation curve with a large enough effect in the signal ratio in the repeat runs, with a control signal flat, not every such curve was filed as active; the % refers to the signal ratio;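 further: HeLa cells with beta-lactamase reporter driven by heat shock elements; series mostly up to about 63 µM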). In a few lines: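 In HSE-bla HeLa cells, 5 h compound incubation (37 C) precedes addition of LiveBLAzer B/G substrate; after 2.5 h at room temperature, fluorescence intensity indicates reporter induction.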
The nature of assay [11]: qHTS assay to identify small molecule agonists of the peroxisome proliferator-activated receptor delta (PPARd) signaling pathway - cell viability counter screen (AID 743211). Further: nearly all actives have a fitted effect of over 55% in size. In a few lines:
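In the same wells used for beta-lactamase reporter measurement, cytotoxicity is scored by CellTiter-Glo. HEK293H PPARd-bla cells receive compound for 17 h at 37C following a 5 h settling period.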

Assay [12] deals with Peroxisome proliferator-activated receptor delta (Homo sapiens) (UniProt Q03181). Briefly: qHTS assay to identify small molecule agonists of the peroxisome proliferator-activated receptor delta (PPARd) signaling pathway (AID 743212; calls by dose curve). In a few lines:
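HEK293H UAS-bla reporter cells, human PPARd system; compounds delivered in DMSO after 5 h plating, then at 37 C. Beta-lactamase FRET read, 2 h RT substrate step.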

Assay [13] can be described thus: qHTS assay to identify small molecule antagonists of the peroxisome proliferator-activated receptor delta (PPARd) signaling pathway - cell viability counter screen (AID 743213). Further: nearly all actives have a fitted effect of over 50% in size. In a few lines:
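In this counter screen, HEK293H cells carrying a UAS-beta-lactamase reporter are co-treated with test compounds and 300 nM L165041 (final) for 17 h at 37 C; cell viability is quantified by CellTiter-Glo luminescence.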

The target of assay [14] is Peroxisome proliferator-activated receptor delta (Homo sapiens) (UniProt Q03181). In words: qHTS assay to identify small molecule antagonists of the peroxisome proliferator-activated receptor delta (PPARd) signaling pathway (AID 743215; active means well fitted inhibition curve with a large enough effect in the signal ratio in the repeat runs, not every such curve was filed as active; the % refers to the signal ratio;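 further: cells stimulated with agonist L165041 at 300 nM final during compound exposure; series mostly up to about 62 µM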). In a few lines:
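Read-out is beta-lactamase FRET fluorescence, measured 2 h after substrate addition at room temperature. Beforehand, UAS-bla HEK293H cells carrying the PPARd reporter were exposed to compounds with L165041 at 300 nM final for 17 h at 37 C.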

The nature of assay [15]: qHTS assay to identify small molecule agonists of the farnesoid-X-receptor (FXR) signaling pathway - cell viability counter screen (AID 743218). Further: nearly all actives have a fitted effect of over 45% in size. In a few lines:
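HEK 293T FXR-bla cells; 5 h pre-incubation, 16 h compound exposure at 37 C; LiveBLAzer substrate 2 h RT, then CellTiter-Glo 30 min RT, luminescence.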

The nature of assay [16]: qHTS assay to identify small molecule antagonists of the farnesoid-X-receptor (FXR) signaling pathway - cell viability counter screen (AID 743221; active means well fitted cell-killing curve with a large enough effect in the repeat runs, not every such curve was filed as active; further: nearly all actives have a fitted effect of over 50% in size). In outline:
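Here viability was scored by luminescence after CellTiter-Glo addition to wells already read for beta-lactamase. Prior treatment: compound plus CDCA (50 uM final), 16 h, 37 C, HEK 293T FXR-bla cells.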

The target of assay [17] is Vitamin D3 receptor (Homo sapiens) (UniProt P11473). In words: qHTS assay to identify small molecule agonists of the vitamin D receptor (VDR) signaling pathway (AID 743222; calls by dose curve). In a few lines:
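VDR-bla cells, 2,000/well; 4 h preincubation 37C; cpd (DMSO) 16 h; LiveBLAzer B/G substrate 2 h RT; fluorescence intensity read.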

The target is the same in assay [18]. In words: qHTS assay to identify small molecule antagonists of the vitamin D receptor (VDR) signaling pathway (AID 743223; active means well fitted inhibition curve with a large enough effect in the signal ratio in the repeat runs, not every such curve was filed as active; the % refers to the signal ratio). In outline:
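Inhibition of agonist-driven VDR signalling is scored in VDR-bla cells: 3 nM final 1alpha,25-dihydroxyvitamin D3 plus compound, 16 h at 37C, then beta-lactamase detection by FRET substrate fluorescence after 2 h.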

Assay [19] addresses Bile acid receptor (Homo sapiens) (UniProt Q96RI1). In words: qHTS assay to identify small molecule antagonists of the farnesoid-X-receptor (FXR) signaling pathway (AID 743217; active means well fitted inhibition curve with a large enough effect in the signal ratio in the repeat runs, not every such curve was filed as active; the % refers to the signal ratio). In a few lines: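 HEK 293T FXR-UAS-bla, 5000 cells/well; compound + CDCA 50 uM final; 16 h, 37 °C; B/G FRET substrate 2 h RT; fluorescence.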
Assay [20] shares this target. In words: qHTS assay to identify small molecule agonists of the farnesoid-X-receptor (FXR) signaling pathway (AID 743220; active means well fitted activation curve with a large enough effect in the signal ratio in the repeat runs, not every such curve was filed as active; the % refers to the signal ratio). In a few lines: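 Beta-lactamase reporter under UAS control in GeneBLAzer FXR HEK 293T cells (5000/well) measured with LiveBLAzer FRET substrate after 2 h at room temperature. Compound exposure lasted 16 h at 37C.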

Records with an inconclusive call do not appear. The source made the active and inactive calls. Unless noted, the call rests on the fitted dose curve; in most records, active means well fitted curve in the direction sought with a large enough effect in the repeat runs; inconclusive means weak or mixed curves; inactive means no such curve, though single readings can be large; an effect the other way counts as inactive or inconclusive.

Sequence of Peroxisome proliferator-activated receptor delta (Homo sapiens) (Q03181 whole entry, looked up): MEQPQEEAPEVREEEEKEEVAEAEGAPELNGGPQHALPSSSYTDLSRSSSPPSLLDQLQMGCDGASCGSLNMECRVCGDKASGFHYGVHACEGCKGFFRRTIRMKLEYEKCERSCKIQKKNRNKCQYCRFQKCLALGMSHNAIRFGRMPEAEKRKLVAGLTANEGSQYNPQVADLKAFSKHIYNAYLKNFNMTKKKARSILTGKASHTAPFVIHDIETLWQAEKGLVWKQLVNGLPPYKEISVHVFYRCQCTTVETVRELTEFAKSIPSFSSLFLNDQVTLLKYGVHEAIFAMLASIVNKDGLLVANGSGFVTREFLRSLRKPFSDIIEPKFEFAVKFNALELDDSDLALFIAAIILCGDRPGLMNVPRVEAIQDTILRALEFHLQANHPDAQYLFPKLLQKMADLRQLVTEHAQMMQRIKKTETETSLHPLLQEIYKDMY
Sequence of Vitamin D3 receptor (Homo sapiens) (P11473 whole entry, looked up): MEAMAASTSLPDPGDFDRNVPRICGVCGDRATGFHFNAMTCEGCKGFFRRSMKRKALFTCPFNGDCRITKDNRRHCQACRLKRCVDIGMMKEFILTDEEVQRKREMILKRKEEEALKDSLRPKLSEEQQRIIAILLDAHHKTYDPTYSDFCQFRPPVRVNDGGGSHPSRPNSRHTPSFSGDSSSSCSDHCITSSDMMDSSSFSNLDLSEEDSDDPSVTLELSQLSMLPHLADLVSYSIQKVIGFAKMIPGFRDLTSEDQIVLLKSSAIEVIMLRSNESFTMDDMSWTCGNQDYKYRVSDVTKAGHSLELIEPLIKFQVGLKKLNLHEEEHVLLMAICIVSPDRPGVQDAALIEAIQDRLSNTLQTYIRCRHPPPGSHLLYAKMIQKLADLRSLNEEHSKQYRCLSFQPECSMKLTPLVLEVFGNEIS
Sequence of Peroxisome proliferator-activated receptor gamma (Homo sapiens) (P37231 whole entry, looked up): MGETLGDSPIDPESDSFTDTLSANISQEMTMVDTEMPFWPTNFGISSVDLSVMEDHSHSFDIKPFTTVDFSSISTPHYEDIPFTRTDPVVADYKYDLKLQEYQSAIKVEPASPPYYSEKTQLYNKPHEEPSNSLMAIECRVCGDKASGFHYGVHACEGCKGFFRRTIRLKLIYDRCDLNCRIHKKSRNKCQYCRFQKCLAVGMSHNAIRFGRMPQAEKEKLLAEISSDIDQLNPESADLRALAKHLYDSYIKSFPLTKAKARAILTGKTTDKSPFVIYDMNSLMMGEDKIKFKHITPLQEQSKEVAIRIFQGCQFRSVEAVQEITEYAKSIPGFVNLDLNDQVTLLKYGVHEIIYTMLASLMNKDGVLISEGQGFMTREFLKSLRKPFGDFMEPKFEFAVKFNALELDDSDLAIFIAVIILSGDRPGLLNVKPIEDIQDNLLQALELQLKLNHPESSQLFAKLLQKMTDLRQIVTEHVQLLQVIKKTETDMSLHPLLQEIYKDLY
Sequence of Aryl hydrocarbon receptor (Homo sapiens) (P35869 whole entry, looked up): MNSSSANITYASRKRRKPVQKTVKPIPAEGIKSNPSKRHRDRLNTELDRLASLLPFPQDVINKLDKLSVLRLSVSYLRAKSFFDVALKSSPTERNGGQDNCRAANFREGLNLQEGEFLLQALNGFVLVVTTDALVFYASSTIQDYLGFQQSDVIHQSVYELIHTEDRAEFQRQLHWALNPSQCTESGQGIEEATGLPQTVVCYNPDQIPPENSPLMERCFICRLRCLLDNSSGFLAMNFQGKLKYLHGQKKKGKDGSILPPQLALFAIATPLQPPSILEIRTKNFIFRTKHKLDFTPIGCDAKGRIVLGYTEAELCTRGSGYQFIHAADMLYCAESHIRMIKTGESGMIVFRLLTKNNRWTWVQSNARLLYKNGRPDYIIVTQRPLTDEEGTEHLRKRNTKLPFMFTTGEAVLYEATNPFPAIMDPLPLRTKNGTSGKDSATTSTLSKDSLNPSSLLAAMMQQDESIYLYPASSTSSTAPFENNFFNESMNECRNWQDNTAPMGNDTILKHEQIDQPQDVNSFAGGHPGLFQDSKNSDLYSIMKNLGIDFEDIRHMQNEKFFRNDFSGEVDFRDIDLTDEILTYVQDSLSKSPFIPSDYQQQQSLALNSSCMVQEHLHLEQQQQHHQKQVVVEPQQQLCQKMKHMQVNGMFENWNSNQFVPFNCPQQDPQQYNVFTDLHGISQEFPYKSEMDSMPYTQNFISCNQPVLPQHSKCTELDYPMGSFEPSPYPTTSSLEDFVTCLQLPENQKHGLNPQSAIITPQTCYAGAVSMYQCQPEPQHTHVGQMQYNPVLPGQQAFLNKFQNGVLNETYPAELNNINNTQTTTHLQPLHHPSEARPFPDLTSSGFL
Sequence of Bile acid receptor (Homo sapiens) (Q96RI1 whole entry, looked up): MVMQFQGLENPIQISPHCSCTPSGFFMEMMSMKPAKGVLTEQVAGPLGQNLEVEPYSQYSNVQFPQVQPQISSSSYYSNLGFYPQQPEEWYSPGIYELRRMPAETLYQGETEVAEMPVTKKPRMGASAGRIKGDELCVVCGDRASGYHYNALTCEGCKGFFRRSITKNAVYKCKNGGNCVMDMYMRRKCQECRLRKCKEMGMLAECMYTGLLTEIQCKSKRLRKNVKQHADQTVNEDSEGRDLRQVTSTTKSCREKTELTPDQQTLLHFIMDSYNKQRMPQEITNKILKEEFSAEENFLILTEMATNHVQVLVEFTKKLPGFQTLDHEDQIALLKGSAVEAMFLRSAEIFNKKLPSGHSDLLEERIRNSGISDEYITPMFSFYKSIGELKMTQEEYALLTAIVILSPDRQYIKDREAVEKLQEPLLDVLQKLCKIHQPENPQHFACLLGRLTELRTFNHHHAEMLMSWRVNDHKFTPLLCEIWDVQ

As for `Brc1ccccc1`, the Potency result in [1], in [2], in [3], in assay [4], in [5] and in [6] was “inactive” in each case. The Potency entry in [7], in assay [8], in assay [9], in assay [11], in assay [13] and in assay [14] was “inactive” throughout. Also, the Potency result in assay [15] and in assay [16] was “inactive” in each case. The call in [10], in assay [12] and in assay [17] was inactive.

For `CCN(C)N=O`, the Potency entry in [1], in assay [2], in assay [3], in [4], in assay [5] and in assay [6] was “inactive” throughout. Also, the Potency entry in assay [8], in assay [9], in assay [11], in [13], in assay [14] and in [15] was “inactive” throughout. Moreover, the Potency result in assay [16] was “inactive”. Moreover, the outcome in [10], in assay [12], in assay [17] and in assay [18] was inactive.

Turning to `N#CCC#N`, the Potency result in assay [1], in assay [2], in assay [3], in [4], in assay [5] and in assay [6] was “inactive” in each case. For the same compound, the Potency result in assay [7], in [8], in [11], in [13], in [14] and in assay [15] was “inactive” throughout. The Potency entry in [16] is “inactive”. Besides, the result in assay [17] was inactive.

`C=CCCl`: the Potency result in assay [1], in [2], in assay [3], in assay [4], in assay [5] and in assay [7] was “inactive” in each case. In addition, the Potency result in assay [8], in [9], in [11], in assay [13], in assay [14] and in assay [15] was “inactive” each time. The Potency result in assay [16] is “inactive”. Besides, the compound was classed as inactive in assay [10], in [12] and in [17].

Turning to `CC(C)(Cl)[N+](=O)[O-]`, the Potency entry in [1], in [2], in assay [3], in [4], in [5] and in [6] was “inactive” throughout. In addition, the Potency result in assay [7], in assay [8], in [9], in assay [11], in assay [13] and in assay [14] was “inactive” each time. Further, the Potency result in [19], in [15] and in [16] was “inactive” in each case. The outcome in [10], in assay [12], in assay [20], in assay [17] and in assay [18] was inactive.

Consider `[O-][Cl+]O`, for which the Potency result in [1], in assay [2], in assay [3], in [4], in [5] and in [6] was “inactive” throughout. Also, the Potency entry in assay [8], in assay [9], in assay [13], in assay [14], in [15] and in [16] was “inactive” throughout. The compound was classed as inactive in assay [10], in assay [12] and in assay [18].

With `CCOC(=O)COc1cc(-c2nn(C)c(OC(F)F)c2Cl)c(F)cc1Cl`, the Potency entry in assay [1], in assay [3], in assay [4], in assay [5], in assay [7] and in [8] was “inactive” each time. For the same compound, the Potency entry in [9], in [13], in assay [14] and in [16] was “inactive” each time. In addition, the Potency in assay [2] was 19.3 µM (active). The outcome in assay [12], in assay [17] and in assay [18] was inactive.

`COC(=O)c1cncn1C(C)c1ccccc1` (stereo not given): the Potency result in assay [1], in assay [2], in assay [3], in [4], in assay [5] and in assay [6] was “inactive” in each case. Further, the Potency entry in [7], in [8], in assay [9], in assay [11], in [13] and in assay [14] was “inactive” in each case. Also, the Potency result in [15] and in [16] was “inactive” throughout. Further, the call in [10], in assay [12] and in assay [18] was inactive.

`CCCN(CCC)c1c([N+](=O)[O-])cc(S(C)(=O)=O)cc1[N+](=O)[O-]`: the Potency entry in [1], in assay [2], in [3], in assay [4], in assay [5] and in assay [6] was “inactive” in each case. For the same compound, the Potency result in assay [7], in assay [8], in assay [9], in assay [11], in assay [13] and in assay [14] was “inactive” each time. For the same compound, the Potency entry in assay [15] and in assay [16] was “inactive” in each case. The compound was classed as inactive in assay [12].
